Test results taken from paper PMC7862700, “An all-to-all approach to the identification of sequence-specific readers for epigenetic DNA modifications on cytosine”.

Assays:
Assay in all cases: DAPPL (digital affinity profiling via proximity ligation, sequencing); 10 mM Tris-HCl pH 7.5, 50 mM NaCl, 1 mM DTT, 4% glycerol, room temperature, 30 min; GST-TFs on glutathione beads, 16-mer random dsDNA library, 0.1% formaldehyde crosslink after washing; high values mean tight binding
FEV = target: T1, FEV (Homo sapiens, UniProt Q99581 1-238); conditions: protein: recombinant; tags: N-terminal GST; dsDNA, one strand shown
T1 sequence: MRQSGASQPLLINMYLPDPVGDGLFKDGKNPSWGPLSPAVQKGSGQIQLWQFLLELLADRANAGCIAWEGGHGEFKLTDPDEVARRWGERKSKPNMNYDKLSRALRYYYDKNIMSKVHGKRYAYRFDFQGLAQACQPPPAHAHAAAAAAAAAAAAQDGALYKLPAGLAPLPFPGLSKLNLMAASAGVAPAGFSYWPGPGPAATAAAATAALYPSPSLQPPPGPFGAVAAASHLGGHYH
Procedure, shortened: (§1)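 Beads coated with glutathione captured GST-fused human transcription factors that had been expressed in yeast, and the factors were then given DNA barcodes and pooled with a tag-only sample. The pools were incubated with 200 nmole of a random double-stranded 16-mer DNA library in Tris/NaCl/DTT/glycerol buffer for 30 min at room temperature, washed, crosslinked with 0.1% formaldehyde and proximity-ligated with BsaI/T4 ligase at 37 °C for 1 h. PCR amplification and Illumina NextSeq500 sequencing came last. Binding signal is each hexamer's read frequency for a factor divided by its frequency for the tag-only sample.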

ETV5 = ETV5 (Homo sapiens, UniProt P41161 1-510); conditions: protein: recombinant; tags: N-terminal GST; dsDNA, one strand shown
ETV5, sequence (P41161 whole entry): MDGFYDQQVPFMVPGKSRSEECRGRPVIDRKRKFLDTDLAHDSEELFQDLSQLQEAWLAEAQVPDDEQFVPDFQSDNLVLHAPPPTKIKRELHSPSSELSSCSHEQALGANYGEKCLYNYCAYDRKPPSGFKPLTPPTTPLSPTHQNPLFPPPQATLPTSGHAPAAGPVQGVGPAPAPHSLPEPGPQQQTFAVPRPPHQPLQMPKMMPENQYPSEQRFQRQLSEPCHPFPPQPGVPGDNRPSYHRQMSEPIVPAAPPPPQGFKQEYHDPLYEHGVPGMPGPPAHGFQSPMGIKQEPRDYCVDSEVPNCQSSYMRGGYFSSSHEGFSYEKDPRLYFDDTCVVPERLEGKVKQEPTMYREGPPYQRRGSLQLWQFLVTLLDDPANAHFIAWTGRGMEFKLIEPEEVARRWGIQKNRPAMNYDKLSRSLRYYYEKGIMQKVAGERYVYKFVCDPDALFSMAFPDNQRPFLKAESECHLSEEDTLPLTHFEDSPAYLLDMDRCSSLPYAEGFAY
Procedure, shortened: as §1

HSF1 = HSF1 (Homo sapiens, UniProt Q00613 1-529); conditions: protein: recombinant; tags: N-terminal GST; chain copies: 3; dsDNA, one strand shown
HSF1, sequence (Q00613 whole entry): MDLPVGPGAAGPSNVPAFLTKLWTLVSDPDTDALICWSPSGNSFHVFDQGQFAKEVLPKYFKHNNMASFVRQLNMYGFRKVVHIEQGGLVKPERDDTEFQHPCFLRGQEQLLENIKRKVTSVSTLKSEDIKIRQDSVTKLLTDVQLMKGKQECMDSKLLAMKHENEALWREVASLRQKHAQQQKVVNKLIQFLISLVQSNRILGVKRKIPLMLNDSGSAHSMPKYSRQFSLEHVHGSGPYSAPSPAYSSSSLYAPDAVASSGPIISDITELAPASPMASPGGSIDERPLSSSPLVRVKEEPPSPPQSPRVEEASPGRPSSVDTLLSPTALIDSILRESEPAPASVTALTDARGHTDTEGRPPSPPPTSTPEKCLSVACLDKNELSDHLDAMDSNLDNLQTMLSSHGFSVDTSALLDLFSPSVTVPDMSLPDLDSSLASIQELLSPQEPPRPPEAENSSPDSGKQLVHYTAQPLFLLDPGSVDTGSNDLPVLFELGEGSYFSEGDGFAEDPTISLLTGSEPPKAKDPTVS
Procedure, shortened: as §1

SPIC = target: T2, SPIC (Homo sapiens, UniProt Q8N5J4 1-248); conditions: protein: recombinant; tags: N-terminal GST; dsDNA, one strand shown
T2 sequence: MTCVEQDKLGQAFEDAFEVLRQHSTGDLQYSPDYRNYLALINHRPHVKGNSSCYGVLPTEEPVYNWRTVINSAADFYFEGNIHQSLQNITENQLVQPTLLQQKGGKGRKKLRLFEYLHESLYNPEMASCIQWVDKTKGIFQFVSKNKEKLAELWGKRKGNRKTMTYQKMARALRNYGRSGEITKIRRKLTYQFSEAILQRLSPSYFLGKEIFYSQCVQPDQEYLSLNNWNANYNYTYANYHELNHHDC
Procedure, shortened: as §1

ELF4 = ELF4 (Homo sapiens, UniProt Q99607 1-663); conditions: protein: recombinant; tags: N-terminal GST; dsDNA, one strand shown
ELF4, sequence (Q99607 whole entry): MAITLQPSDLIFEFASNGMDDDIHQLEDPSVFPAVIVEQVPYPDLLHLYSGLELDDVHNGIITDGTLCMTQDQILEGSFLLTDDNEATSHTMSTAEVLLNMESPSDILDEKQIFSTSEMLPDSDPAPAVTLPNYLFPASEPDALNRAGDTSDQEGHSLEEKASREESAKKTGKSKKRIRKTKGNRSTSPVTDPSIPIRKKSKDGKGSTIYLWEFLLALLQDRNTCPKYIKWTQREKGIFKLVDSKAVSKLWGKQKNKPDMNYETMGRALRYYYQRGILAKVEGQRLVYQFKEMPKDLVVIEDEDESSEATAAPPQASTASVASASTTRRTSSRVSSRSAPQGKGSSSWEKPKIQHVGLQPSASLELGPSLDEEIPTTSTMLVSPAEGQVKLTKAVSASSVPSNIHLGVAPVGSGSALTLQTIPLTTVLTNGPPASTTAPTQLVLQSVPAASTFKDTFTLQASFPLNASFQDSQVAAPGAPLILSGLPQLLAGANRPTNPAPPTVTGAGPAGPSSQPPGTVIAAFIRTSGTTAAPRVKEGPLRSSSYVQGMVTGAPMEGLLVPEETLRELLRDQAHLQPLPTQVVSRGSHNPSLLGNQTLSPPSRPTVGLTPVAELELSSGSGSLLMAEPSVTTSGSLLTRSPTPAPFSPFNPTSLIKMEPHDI
Procedure, shortened: as §1

ELK4 = target: T3, ELK4 (Homo sapiens, UniProt P28324-2 1-405); conditions: protein: recombinant; tags: N-terminal GST; dsDNA, one strand shown
T3 sequence: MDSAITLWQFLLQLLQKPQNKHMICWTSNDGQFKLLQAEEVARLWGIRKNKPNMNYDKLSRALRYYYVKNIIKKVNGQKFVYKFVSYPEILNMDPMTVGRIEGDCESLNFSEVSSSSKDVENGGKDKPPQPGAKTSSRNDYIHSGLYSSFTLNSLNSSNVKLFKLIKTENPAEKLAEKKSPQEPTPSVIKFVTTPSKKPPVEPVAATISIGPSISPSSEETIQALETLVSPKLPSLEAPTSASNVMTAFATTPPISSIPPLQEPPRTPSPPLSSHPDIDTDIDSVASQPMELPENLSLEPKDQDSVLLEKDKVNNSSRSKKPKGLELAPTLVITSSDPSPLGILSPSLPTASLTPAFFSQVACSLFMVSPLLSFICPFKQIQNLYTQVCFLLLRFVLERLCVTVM
Procedure, shortened: as §1

ETV2 = target: T4, ETV2 (Homo sapiens, UniProt O00321 1-342); conditions: protein: recombinant; tags: N-terminal GST; dsDNA, one strand shown
T4 sequence: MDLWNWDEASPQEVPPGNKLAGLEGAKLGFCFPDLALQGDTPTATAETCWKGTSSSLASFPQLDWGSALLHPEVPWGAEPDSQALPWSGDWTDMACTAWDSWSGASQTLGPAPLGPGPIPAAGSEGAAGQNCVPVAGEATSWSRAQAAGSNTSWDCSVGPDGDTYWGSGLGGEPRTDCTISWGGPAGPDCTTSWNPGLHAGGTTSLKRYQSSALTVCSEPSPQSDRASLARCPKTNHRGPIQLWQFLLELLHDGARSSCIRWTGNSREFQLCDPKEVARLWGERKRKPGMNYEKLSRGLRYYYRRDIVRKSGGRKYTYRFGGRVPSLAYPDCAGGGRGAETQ
Procedure, shortened: as §1

ELF3 = target: T5, ELF3 (Homo sapiens, UniProt P78545 1-371); conditions: protein: recombinant; tags: N-terminal GST; dsDNA, one strand shown
T5 sequence: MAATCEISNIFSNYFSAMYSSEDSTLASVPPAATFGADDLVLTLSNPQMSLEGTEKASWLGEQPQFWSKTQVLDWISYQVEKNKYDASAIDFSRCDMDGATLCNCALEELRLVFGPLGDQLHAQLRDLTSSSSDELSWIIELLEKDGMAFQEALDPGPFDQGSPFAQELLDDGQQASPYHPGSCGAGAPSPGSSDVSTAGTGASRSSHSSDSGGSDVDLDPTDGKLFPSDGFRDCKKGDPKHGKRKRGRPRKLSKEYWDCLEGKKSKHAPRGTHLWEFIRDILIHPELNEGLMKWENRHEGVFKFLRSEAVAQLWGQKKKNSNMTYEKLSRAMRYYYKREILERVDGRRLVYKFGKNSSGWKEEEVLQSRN
Procedure, shortened: as §1

CRX = CRX (Homo sapiens, UniProt O43186 1-299); conditions: protein: recombinant; tags: N-terminal GST; dsDNA, one strand shown
CRX, sequence (O43186 whole entry): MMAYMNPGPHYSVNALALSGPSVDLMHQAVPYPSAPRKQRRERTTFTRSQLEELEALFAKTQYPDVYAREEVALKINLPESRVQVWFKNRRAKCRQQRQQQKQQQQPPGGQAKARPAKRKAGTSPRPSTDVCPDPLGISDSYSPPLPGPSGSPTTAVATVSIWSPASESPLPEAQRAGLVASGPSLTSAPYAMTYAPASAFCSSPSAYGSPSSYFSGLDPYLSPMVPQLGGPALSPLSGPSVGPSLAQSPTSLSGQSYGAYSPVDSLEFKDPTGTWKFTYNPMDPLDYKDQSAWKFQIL
Procedure, shortened: as §1

ETV1 = ETV1 (Homo sapiens, UniProt P50549 1-477); conditions: protein: recombinant; tags: N-terminal GST; dsDNA, one strand shown
ETV1, sequence (P50549 whole entry): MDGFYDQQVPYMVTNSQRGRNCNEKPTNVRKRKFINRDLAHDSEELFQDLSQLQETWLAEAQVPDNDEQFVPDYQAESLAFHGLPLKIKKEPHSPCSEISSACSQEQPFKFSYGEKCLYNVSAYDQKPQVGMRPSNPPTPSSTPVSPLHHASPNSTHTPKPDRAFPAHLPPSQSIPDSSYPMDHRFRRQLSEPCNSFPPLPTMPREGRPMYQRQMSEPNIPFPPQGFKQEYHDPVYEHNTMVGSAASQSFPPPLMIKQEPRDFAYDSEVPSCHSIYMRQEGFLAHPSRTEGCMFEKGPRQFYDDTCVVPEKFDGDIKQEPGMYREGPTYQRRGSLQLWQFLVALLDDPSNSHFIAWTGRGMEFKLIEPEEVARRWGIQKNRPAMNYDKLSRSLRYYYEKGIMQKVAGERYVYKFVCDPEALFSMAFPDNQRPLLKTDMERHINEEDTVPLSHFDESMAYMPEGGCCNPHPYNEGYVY
Procedure, shortened: as §1

ERF = target: T6, ERF (Homo sapiens, UniProt P50548 1-548); conditions: protein: recombinant; tags: N-terminal GST; dsDNA, one strand shown
T6 sequence: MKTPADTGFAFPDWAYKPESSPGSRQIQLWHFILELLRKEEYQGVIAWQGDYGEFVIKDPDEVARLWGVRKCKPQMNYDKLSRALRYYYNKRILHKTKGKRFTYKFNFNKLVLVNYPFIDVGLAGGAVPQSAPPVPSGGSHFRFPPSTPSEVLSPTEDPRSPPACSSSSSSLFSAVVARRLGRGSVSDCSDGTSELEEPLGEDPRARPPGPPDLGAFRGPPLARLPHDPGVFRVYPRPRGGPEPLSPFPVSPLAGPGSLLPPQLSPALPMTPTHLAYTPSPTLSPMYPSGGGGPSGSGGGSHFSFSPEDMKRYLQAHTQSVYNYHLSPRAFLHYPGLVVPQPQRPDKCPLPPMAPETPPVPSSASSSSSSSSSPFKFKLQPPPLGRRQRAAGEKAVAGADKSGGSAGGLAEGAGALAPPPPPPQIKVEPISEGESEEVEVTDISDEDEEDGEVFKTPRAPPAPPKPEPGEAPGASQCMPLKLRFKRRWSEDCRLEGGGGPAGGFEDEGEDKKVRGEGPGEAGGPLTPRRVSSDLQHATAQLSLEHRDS
Procedure, shortened: as §1

ETV3L = target: T7, ETV3L (Homo sapiens, UniProt Q6ZN32 1-361); conditions: protein: recombinant; tags: N-terminal GST; dsDNA, one strand shown
T7 sequence: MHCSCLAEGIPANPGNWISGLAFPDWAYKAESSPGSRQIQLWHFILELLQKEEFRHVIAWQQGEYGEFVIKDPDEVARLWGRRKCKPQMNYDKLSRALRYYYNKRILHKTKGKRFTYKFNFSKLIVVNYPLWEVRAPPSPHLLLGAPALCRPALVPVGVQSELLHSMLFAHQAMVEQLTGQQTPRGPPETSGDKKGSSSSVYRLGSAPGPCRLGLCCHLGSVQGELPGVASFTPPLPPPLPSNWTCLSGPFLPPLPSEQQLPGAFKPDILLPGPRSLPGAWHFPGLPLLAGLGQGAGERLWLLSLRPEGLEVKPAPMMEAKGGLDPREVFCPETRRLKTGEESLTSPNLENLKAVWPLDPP
Procedure, shortened: as §1

ETS2 = target: T8, ETS2 (Homo sapiens, UniProt P15036 1-469); conditions: protein: recombinant; tags: N-terminal GST; dsDNA, one strand shown
T8 sequence: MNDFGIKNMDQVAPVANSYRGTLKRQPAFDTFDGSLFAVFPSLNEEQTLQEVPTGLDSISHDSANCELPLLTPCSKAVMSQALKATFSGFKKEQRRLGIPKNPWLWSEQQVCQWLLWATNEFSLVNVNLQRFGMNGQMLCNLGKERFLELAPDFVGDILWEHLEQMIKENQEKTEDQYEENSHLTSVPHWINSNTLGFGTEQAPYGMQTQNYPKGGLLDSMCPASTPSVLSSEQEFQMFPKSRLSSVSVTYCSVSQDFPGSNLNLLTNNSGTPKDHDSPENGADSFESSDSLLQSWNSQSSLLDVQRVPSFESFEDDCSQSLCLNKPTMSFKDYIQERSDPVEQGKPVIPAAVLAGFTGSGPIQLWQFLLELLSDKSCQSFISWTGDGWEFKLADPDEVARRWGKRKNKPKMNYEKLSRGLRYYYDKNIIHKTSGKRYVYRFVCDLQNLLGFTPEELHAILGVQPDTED
Procedure, shortened: as §1

SPDEF = target: T9, SPDEF (Homo sapiens, UniProt O95238 1-335); conditions: protein: recombinant; tags: N-terminal GST; dsDNA, one strand shown
T9 sequence: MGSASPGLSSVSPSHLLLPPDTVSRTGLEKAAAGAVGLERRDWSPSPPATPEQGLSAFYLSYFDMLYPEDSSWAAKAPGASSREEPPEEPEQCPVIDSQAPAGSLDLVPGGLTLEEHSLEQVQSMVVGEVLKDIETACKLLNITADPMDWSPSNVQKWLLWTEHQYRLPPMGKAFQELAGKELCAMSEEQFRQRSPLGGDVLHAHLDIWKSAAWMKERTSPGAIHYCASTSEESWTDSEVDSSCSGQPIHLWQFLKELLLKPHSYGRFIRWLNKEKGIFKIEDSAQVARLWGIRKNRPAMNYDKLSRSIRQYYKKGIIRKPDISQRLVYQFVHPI
Procedure, shortened: as §1

ETV7 = target: T10, ETV7 (Homo sapiens, UniProt Q9Y603 1-341); conditions: protein: recombinant; tags: N-terminal GST; dsDNA, one strand shown
T10 sequence: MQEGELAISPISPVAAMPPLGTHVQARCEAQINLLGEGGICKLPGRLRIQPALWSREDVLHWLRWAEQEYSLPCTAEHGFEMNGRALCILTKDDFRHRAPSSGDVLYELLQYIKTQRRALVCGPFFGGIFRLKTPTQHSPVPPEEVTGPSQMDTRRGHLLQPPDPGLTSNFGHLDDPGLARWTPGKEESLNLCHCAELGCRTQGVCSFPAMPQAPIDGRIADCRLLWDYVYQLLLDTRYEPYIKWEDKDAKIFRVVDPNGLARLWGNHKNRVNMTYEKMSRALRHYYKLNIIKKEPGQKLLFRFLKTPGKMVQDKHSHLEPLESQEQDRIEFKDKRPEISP
Procedure, shortened: as §1

ELF5 = target: T11, ELF5 (Homo sapiens, UniProt Q9UKW6-2 1-255); conditions: protein: recombinant; tags: N-terminal GST; dsDNA, one strand shown
T11 sequence: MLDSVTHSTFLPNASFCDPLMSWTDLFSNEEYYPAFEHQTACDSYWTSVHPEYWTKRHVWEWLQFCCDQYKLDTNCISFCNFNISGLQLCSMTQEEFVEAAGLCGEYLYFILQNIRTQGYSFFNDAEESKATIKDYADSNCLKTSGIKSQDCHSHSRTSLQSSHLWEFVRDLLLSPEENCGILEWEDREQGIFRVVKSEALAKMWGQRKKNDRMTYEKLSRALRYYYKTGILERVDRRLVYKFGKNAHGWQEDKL
Procedure, shortened: as §1

ETV3 = target: T12, ETV3 (Homo sapiens, UniProt P41162-2 1-143); conditions: protein: recombinant; tags: N-terminal GST; dsDNA, one strand shown
T12 sequence: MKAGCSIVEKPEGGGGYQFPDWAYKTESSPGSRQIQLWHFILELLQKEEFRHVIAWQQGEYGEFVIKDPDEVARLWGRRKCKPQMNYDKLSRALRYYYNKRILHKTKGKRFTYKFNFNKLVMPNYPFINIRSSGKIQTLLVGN
Procedure, shortened: as §1

ETV6 = ETV6 (Homo sapiens, UniProt P41212 1-452); conditions: protein: recombinant; tags: N-terminal GST; dsDNA, one strand shown
ETV6, sequence (P41212 whole entry): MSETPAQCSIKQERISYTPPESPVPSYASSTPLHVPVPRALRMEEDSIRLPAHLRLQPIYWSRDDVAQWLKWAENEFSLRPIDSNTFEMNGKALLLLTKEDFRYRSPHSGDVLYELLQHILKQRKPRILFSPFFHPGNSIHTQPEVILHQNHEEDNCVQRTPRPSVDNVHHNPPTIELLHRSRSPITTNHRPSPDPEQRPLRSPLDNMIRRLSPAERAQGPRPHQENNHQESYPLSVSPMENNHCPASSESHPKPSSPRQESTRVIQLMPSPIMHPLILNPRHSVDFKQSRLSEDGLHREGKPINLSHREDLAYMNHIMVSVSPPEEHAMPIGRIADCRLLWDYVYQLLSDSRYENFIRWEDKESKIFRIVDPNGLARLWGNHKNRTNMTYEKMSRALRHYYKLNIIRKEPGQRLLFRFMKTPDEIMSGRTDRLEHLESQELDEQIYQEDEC
Procedure, shortened: as §1

**Q.** Which binding signal (FEV) does the source give for TTCCTC here?
**A.** 2.13 fold enrichment (6-mer frequency, TF over GST control)

**Q.** And the binding signal (ETV5)?
**A.** 2.47 fold enrichment (6-mer frequency, TF over GST control)

**Q.** And the binding signal (HSF1)?
**A.** 1.61 fold enrichment (6-mer frequency, TF over GST control)

**Q.** What about the binding signal (SPIC) of the same sequence?
**A.** 2.72 fold enrichment (6-mer frequency, TF over GST control)

**Q.** What about the binding signal (ELF4) of the same sequence?
**A.** 2.16 fold enrichment (6-mer frequency, TF over GST control)

**Q.** What about the binding signal (ELK4) of the same sequence?
**A.** 2.1 fold enrichment (6-mer frequency, TF over GST control)

**Q.** What about the binding signal (ETV2) of the same sequence?
**A.** 2.39 fold enrichment (6-mer frequency, TF over GST control)

**Q.** And the binding signal (ELF3)?
**A.** 2.06 fold enrichment (6-mer frequency, TF over GST control)

**Q.** What about the binding signal (CRX) of the same sequence?
**A.** 1.43 fold enrichment (6-mer frequency, TF over GST control)

**Q.** And the binding signal (ETV1)?
**A.** 2.27 fold enrichment (6-mer frequency, TF over GST control)

**Q.** What about the binding signal (ERF) of the same sequence?
**A.** 2.13 fold enrichment (6-mer frequency, TF over GST control)

**Q.** And the binding signal (ETV3L)?
**A.** 2.21 fold enrichment (6-mer frequency, TF over GST control)

**Q.** And the binding signal (ETS2)?
**A.** 2.22 fold enrichment (6-mer frequency, TF over GST control)

**Q.** And the binding signal (SPDEF)?
**A.** 1.96 fold enrichment (6-mer frequency, TF over GST control)

**Q.** And the binding signal (ETV7)?
**A.** 1.96 fold enrichment (6-mer frequency, TF over GST control)

**Q.** And the binding signal (ELF5)?
**A.** 3.84 fold enrichment (6-mer frequency, TF over GST control)

**Q.** And the binding signal (ETV3)?
**A.** 2.38 fold enrichment (6-mer frequency, TF over GST control)

**Q.** What about the binding signal (ETV6) of the same sequence?
**A.** 2.48 fold enrichment (6-mer frequency, TF over GST control)
